Assay outcomes from PubChem.
Only some compounds are listed: those with a hit (about 2.9% of all), similar ones and a draw of the others.
SMARCA2 activ = increases SMARCA2 function in MMTV reporter cells | MG213 cells, MMTV-luciferase reporter, dexamethasone, overnight | activation, % at 9.1 µM | 370,000 compounds, 1% hits | AID 652017; in the data active means activation above about 7.8%
FXN GAA850 act = frataxin GAA850 promoter activation. 360,000 compounds, 0.56% hits. AID 540364. HEK293 lucGAA850 FXN promoter luciferase reporter, 24 h; percent of 10 µM SAHA response. activation, % at 6 µM;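 active means activation above the average of all compounds screened plus 3 SD, cutoff fixed separately per campaign, cut at about 7.5% in these data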
FAS TE block = blocks the thioesterase domain of human fatty acid synthase; inhibition, % at 15 µM; 360,000 compounds, 0.67% hits; P49327; recombinant FAS-TE, OMFH fluorogenic substrate, fluorescence endpoint;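 active means compounds whose normalised, plate-corrected inhibition of enzyme fluorescence in the single-dose primary screen is 50% or more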
KLK7 zymogen act = activates the human kallikrein-7 zymogen; purified proKLK7, EDANS-DABCYL substrate fluorescence; 100% is mature enzyme control, 0% vehicle; activation, % at 7 µM; 370,000 compounds, 0.9% hits; AID 652039;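 active means activation above the mean of all tested compounds plus 3 SD, computed per campaign excluding outliers beyond control limits, cut at about 13% in these data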
Target sequence (P49862 whole entry, looked up): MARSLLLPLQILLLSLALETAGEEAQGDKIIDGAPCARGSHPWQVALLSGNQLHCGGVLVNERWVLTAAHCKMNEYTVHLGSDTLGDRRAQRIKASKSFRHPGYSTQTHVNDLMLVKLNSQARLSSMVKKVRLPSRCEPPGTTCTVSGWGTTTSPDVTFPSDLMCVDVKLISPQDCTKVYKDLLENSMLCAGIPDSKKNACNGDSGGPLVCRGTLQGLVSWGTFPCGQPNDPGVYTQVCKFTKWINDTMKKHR
KLK7 act conf = confirmation of human kallikrein-7 zymogen activators; shares compounds with KLK7 zymogen act; AID 686949; 3,200 compounds, 68% hits; purified proKLK7, EDANS-DABCYL substrate fluorescence; scaled: vehicle 0, mature enzyme 100; activation, % at 7 µM;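 active means activation, as change over the incubation, above the mean of all tested compounds plus 3 SD, cut at about 13% in these data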
EDANS-DABCYL int = fluorescence interference counter-screen for KLK7 activators | shares compounds with KLK7 zymogen act | EDANS-DABCYL substrate fluorescence interference, no enzyme, 4 h; solvent 0%, active enzyme control 100% | activation, % at 7 µM | 3,200 compounds, 80% hits | AID 686952;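 active means activation above the all-compound mean plus 3 SD, ignoring values outside control-based bounds, cut at about 4.8% in these data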;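 further: value is the 4 h activation minus the activation read at time zero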
Each line names hits and unclear results; the compound was inactive in the other large screens (follow-up assays come after a bar, where shown).

C=C(Cl)CSC(=S)N(CC)CC	none
CCOc1ccc(-c2cc(C)[n+](CCO)c(-c3ccc(OCC)cc3)c2)cc1	KLK7 zymogen act 94 | KLK7 act conf 70 | EDANS-DABCYL int 69
COCCOC(=O)c1c(N)n(Cc2ccccc2)c2nc3ccccc3nc12	KLK7 zymogen act 32 | KLK7 act conf inactive | EDANS-DABCYL int inactive
CC(C)OC(=O)c1c(N)n(CC2CCCO2)c2nc3ccccc3nc12 (stereo unspecified)	KLK7 zymogen act 48 | KLK7 act conf 73 | EDANS-DABCYL int 72
CCOC(=O)c1c(N)n(Cc2ccco2)c2nc3ccccc3nc12	KLK7 zymogen act 47 | KLK7 act conf 60 | EDANS-DABCYL int 78
COC(=O)C1=C(c2cccc(OC)c2OC)C[C@@H]2CC[C@H]1N2C(=O)NCc1ccco1	none
CC1CCN(CC(=O)c2ccccc2Cl)CC1	none
CCCCn1c(N)c(C(=O)OCCOC)c2nc3ccccc3nc21	none
COc1ccc2c3c([nH]c2c1)C(C)=NCC3	KLK7 zymogen act 54 | KLK7 act conf 58 | EDANS-DABCYL int 72
CC(=O)N1CCC2(CC1)CC(=O)c1cc(OCC(=O)N3CCN(C)CC3)ccc1O2	KLK7 zymogen act 42 | KLK7 act conf 63 | EDANS-DABCYL int 68
CN(C)P1(N(C)C)=NC(C(F)(F)F)=NC(C(F)(F)F)=N1	none
COC(=O)C1=C(c2cccc(C#N)c2)C[C@@H]2CC[C@H]1N2C(=O)NCCNC(C)=O	none
Cc1cc(OCC(=O)N2CCCN(C)CC2)ccc1Cl	none
Cc1ncc(CN2CCCC(C(=O)c3cccc(Cl)c3)C2)s1 (stereo unspecified)	none
CC(C)CCOC(=O)c1c(N)n(CC2CCCO2)c2nc3ccccc3nc12 (stereo unspecified)	none
COc1cc(C)cc2oc(=O)c(CC(=O)N3C[C@H]4C[C@@H](C3)c3cccc(=O)n3C4)c(C)c12	KLK7 zymogen act 22 | KLK7 act conf 15 | EDANS-DABCYL int 17
Cc1ccccc1NC(=NCCCN1CC1)Nc1ccccc1C	none
COc1ccccc1OCC(=O)N1CCCC(N(C)Cc2ccccc2)C1 (stereo unspecified)	none
Nc1c(C(=O)NCc2ccco2)c2nc3ccccc3nc2n1Cc1ccccc1	none
C1=NCCc2c1[nH]c1ccccc21	none
CC1CN(CC(=O)c2ccccc2Cl)CC(C)O1 (stereo unspecified)	KLK7 zymogen act 16 | KLK7 act conf inactive | EDANS-DABCYL int inactive
CC1=NCCc2c1[nH]c1cc(O)ccc21	KLK7 zymogen act 80 | KLK7 act conf 68 | EDANS-DABCYL int 71
O=P(O)(O)CN1CCNCCN(CP(=O)(O)O)CCNCC1	none
CC(=O)N1CCC2(CC1)CC(=O)c1cc(OCC(=O)N3CCC4(CC3)OCCO4)ccc1O2	KLK7 zymogen act 36 | KLK7 act conf 70 | EDANS-DABCYL int 65
Nc1c(C(=O)NCc2ccco2)c2nc3ccccc3nc2n1CCN1CCOCC1	KLK7 zymogen act 34 | KLK7 act conf inactive | EDANS-DABCYL int inactive
COc1ccc2c3c([nH]c2c1)[C@H](C=C(C)C)N1C(=O)[C@@H]2CCCN2C(=O)[C@@H]1C3	none (no result: FXN GAA850 act, FAS TE block)
